Peg3 prom inh = inhibitors of Peg3 promoter; HeLa PEG-Prom luciferase reporter, luminescence, overnight; inhibition, % at 20 µM; 360,000 compounds, 1.7% hits; AID 588405;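 active = inhibition of at least 50% at 20 µM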
HIF-2a inh = blocks HIF-2a reporter activity. AID 624352. 360,000 compounds, 0.72% hits. 786-0 RCC cells HIF-2a reporter, luciferase luminescence, overnight. inhibition, % at 18.8 µM;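 active = inhibition of the luminescence signal of 40% or more relative to plate controls, in a single-dose primary screen at 18.75 µM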
TROY NFkB inh = blocks TROY-dependent signaling in reporter cells | Q293 LMP1-TROYcd NF-kB luciferase reporter, 4 h | inhibition, % at 10 µM | 360,000 compounds, 0.98% hits | AID 1347056;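 active = compounds whose plate-normalised and pattern-corrected inhibition of the luciferase reporter signal at the single screening dose is 50% or more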
KKLEB tox = counter-screen for CF NF-kB inhibitors: cytotoxicity; KKLEB CF airway cells viability, ATPlite luminescence, overnight; stronger effect = lower value; cells stimulated with P. aeruginosa culture filtrate; activity change (cytotoxicity), % at 5 µM; 360,000 compounds, 0.36% hits; AID 602141;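 active = corrected activity change at or below -50% at 5 µM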
CF NFkB block = inhibitors of cystic fibrosis induced NF-kB; 360,000 compounds, 0.86% hits; inhibition, % at 5 µM; KKLEB NF-kB-GFP reporter, PAF-induced, GFP fluorescence overnight;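 active = at least 50% inhibition at 5 µM, scaled per plate between neutral and stimulator controls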;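 note: PAF is a Pseudomonas aeruginosa culture filtrate used as stimulus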
TWEAK Fn14 block = TWEAK-Fn14 signaling inhibition; TWEAK-stimulated Fn14 reporter cells, luciferase luminescence, 8 h; inhibition, % at 10 µM; 360,000 compounds, 2% hits; AID 1159606; in the data active = inhibition above about 50%
Numbers stand for hits; 0 = inactive; - = no result given. In the library only some 4% were active in any assay of this set; here they are far more common.

SMILES	Peg3 prom inh	HIF-2a inh	TROY NFkB inh	KKLEB tox	CF NFkB block	TWEAK Fn14 block
Cc1ccc(S(=O)(=O)N2CCOCC2)cc1NC(=O)COc1ccc(C(=O)c2ccccc2)cc1	61	0	0	0	0	0
COc1ccc(C(C(=O)NC2CCCCC2)N(C(=O)CCl)c2cccc(Cl)c2)cc1 (centres undefined)	102.1	0	0	-76.3	99.8	58.1
O=S(=O)(c1ccc(Cl)c(NC(=S)N/N=C/c2ccc(O)cc2)c1)N1CCOCC1	0	0	0	0	0	58.4
CCN1CCN(CCNC(=O)c2ccc3nc(-c4cccc(C)c4)c(-c4cccc(C)c4)nc3c2)CC1	91.3	0	0	0	0	0
COC(=O)[C@@]1(Cc2ccc(F)cc2)[C@H]2c3cc(C(=O)N(C)C)n(Cc4ccc(C)c(F)c4F)c3C[C@H]2CN1C(=O)c1ccccc1	-	0	0	-	-	0
O=C(COc1ccccc1Cl)Nc1nc(-c2ccncc2)cs1	0	0	0	0	0	53
Cc1ccc2c(c1)/C(=N/O)CCS2	0	0	0	0	0	65.4
Cc1cc(NC(=O)c2cc(-c3ccccn3)nc3ccc(Br)cc23)no1	0	0	0	0	0	0
O=C(ONC(=O)C1CCCCC1C(=O)NOC(=O)c1ccccc1)c1ccccc1 (centres undefined)	0	0	0	0	0	51.0
CCOC(=O)N1CCN(C(=O)c2ccc3c(c2)sc2nc(-c4ccccc4)cn23)CC1	0	0	59	0	0	0
Cc1cc(-c2ccc(C)c(S(=O)(=O)NCc3ccc(Br)cc3)c2)on1	0	0	0	0	0	65
COc1cc(/C=N/NC(=O)C2CC(=O)N(c3ccc(C)cc3)C2)cc(OC)c1OC (centres undefined)	0	0	0	0	0	0
COC(=O)C1=C(C)N(Cc2ccccc2)C(=O)N[C@H]1c1ccccc1	0	0	0	0	0	0
CC(=O)c1c(C)[nH]c(C(=O)OCc2nnc(-c3ccc([N+](=O)[O-])cc3)o2)c1C	0	0	0	0	0	0
CN(C)CC(=O)Nc1ccc2c(c1)[C@H]1C[C@H](CC(=O)NCc3ccc4c(c3)OCO4)O[C@H](CO)[C@H]1O2	0	0	0	0	0	0
O=C(Nc1c(-c2ccc3c(c2)OCO3)[nH][nH]c1=O)c1ccccc1	0	0	0	0	0	0
Cc1ccc2occ(/C=N/NC(=O)c3ccccc3O)c(=O)c2c1	0	0	0	0	0	57.9
COc1cccc(/C=N/NC(=O)c2ccccc2)c1OS(=O)(=O)c1ccccc1	0	0	0	0	0	76
CC1CCCCN1S(=O)(=O)Cc1ccccc1Cl (centres undefined)	0	0	0	0	0	0
Cc1ccc2nsnc2c1NC(=O)c1ccc(-c2cc(Cl)ccc2Cl)o1	100.7	0	0	0	0	0
Oc1c(CN2CCCCC2)cc(COCc2ccccc2)c2cccnc12	76	0	0	0	0	0
CC(C)CN1C(=S)SC(C)(C)C1n1oc(=O)n(-c2ccc(Cl)cc2)c1=O (centres undefined)	66.5	0	0	-56.2	65.4	0
COc1cc(/C=C/C(=O)c2cccc([N+](=O)[O-])c2)cc(OC)c1OC	105	0	0	0	0	0
Cc1ccc(NC(=O)Cn2cnc(C(=O)Nc3ccc(C)c(C)c3)n2)cc1C	0	0	0	0	0	0
Cn1c(/C=N/Nc2nc3ccccc3[nH]2)nc2ccccc21	0	0	0	0	0	0
SMILES	Peg3 prom inh	HIF-2a inh	TROY NFkB inh	KKLEB tox	CF NFkB block	TWEAK Fn14 block
O=C(Nc1ccccc1Cl)N1CCN(c2ccccn2)CC1	0	0	0	0	0	101.1
Cc1cccc(COc2ccc(S(=O)(=O)N3CCOCC3)cc2[N+](=O)[O-])c1	0	0	0	0	0	0
Cc1c(CCOC(=O)C23CC4(C)CC(C)(CC(C)(C4)C2)C3)sc[n+]1CC(=O)c1ccccc1	113	0	0	0	0	0
COc1ccc(C(=O)/C=C/c2ccc(N(C)C)cc2)c(OC)c1	0	0	0	0	0	0
CC(=O)N1c2ccc(S(=O)(=O)N3CCC(C(=O)N4CCN(c5ccccc5F)CC4)CC3)cc2CC1C (centres undefined)	0	0	0	0	0	0
Cc1cnc(C)c(N2CCN(Cc3nc(-c4ccc(C)o4)oc3C)CC2)n1	0	0	0	0	0	0
Cc1nc(-c2cccc(NC(=O)c3ccc(-n4cccn4)cc3)c2)cs1	0	0	0	0	0	0
Cc1ccc(NC(=O)c2cc(-c3cc(Cl)ccc3C)n[nH]2)cc1NS(C)(=O)=O	0	0	0	0	0	64.5
Nn1c(SCC(=O)Nc2ccc(S(N)(=O)=O)cc2)nnc1-c1ccco1	0	0	57.2	0	0	0
CC(NCC(O)COc1ccc2ccccc2c1)c1ccccc1 (centres undefined)	65.9	0	0	0	0	0
CCCCCCCC(=O)OCC(O)CO (centres undefined)	0	0	0	-59.5	0	0
N#Cc1nc(-c2ccc(OCc3ccc(Cl)cc3)cc2)oc1N1CCOCC1	56.0	0	0	0	0	0
Cn1c2c(c(=O)n(C)c1=O)C(C(F)(F)F)(C(F)(F)F)N=C(CCC1CCCCC1)N2	58	0	53	0	0	60
CCc1ccc(C(=O)Nc2nc(C)cs2)s1	0	56	0	0	0	63
COc1ccc2cc3c(N)nn(C(=O)c4cccc(F)c4)c3nc2c1	0	0	0	0	0	0
CC1CCCN(S(=O)(=O)c2cccc(C(=O)NCC3CCCO3)c2)C1 (centres undefined)	0	0	0	0	0	0
CC(=O)N[C@H]1[C@H](OCc2ccccc2F)O[C@H](COC(C)=O)[C@@H](OC(C)=O)[C@@H]1OC(C)=O	0	0	0	0	0	0
CCN1C(=O)[C@H]2[C@@H](c3ccc(-c4ccc(F)cc4)c(OC)c3)N[C@@](Cc3ccccc3)(C(=O)OC)[C@H]2C1=O	0	0	0	0	0	0
C[C@@H]1CC[C@]2(C(=O)O)CC[C@]3(C)C(=CCC4[C@]56CC[C@@](O)(OC5)C(C)(C)C6CC[C@]43C)C2[C@H]1C (some centres undefined)	0	0	62.6	0	0	0
NC(Cc1ccc(C(F)(F)F)cc1)c1csc(NC(=O)Nc2ccccc2Cl)n1 (centres undefined)	89.0	0	0	0	0	0
O=C(Nc1nc2ccccc2c(=O)s1)c1ccco1	0	0	0	0	0	54.4
CCCNC(=O)c1ccc2nc(-c3ccccc3)c(-c3ccccc3)nc2c1	0	0	0	0	0	0
O=c1c2ccccc2sn1-c1ccc(Cl)cc1	0	0	0	0	64	0
CCc1nnc(NC(=O)CSc2nnc(-c3ccc(S(=O)(=O)N(CC)CC)cc3)n2CC)s1	0	0	0	0	0	83
C[C@H](CO)N1C[C@H](C)[C@@H](CN(C)C(=O)Nc2ccc3c(c2)OCO3)Oc2ccc(NS(=O)(=O)c3ccc(F)cc3)cc2C1=O	0	0	0	0	0	0
O=C1c2cccc3cccc(c23)C(=O)N1CCO	0	0	0	0	0	0
NCc1csc(NC(=O)Nc2cccc(C(F)(F)F)c2)n1	0	0	0	0	0	0
CN(CC(=O)Nc1ccc(Cl)cc1)C(=O)Cc1c(F)cccc1Cl	0	0	0	0	0	0

Source: PubChem (Sanford-Burnham Center for Chemical Genomics)
